High-throughput results as filed in PubChem BioAssay.
Shown are actives, neighbours in structure and some others; about 2.6% of the full set was active somewhere.
TCR activator: Activators of T cell receptors: qHTS campaign. primary human leukocytes, anti-CD3, IL-2 HTRF, 48 h. Potency, µM (top dose mostly 9.22 µM), hits mostly activators. 330,000 tested, under 10 active
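Activity was scored as IL-2 release from primary human leukocytes given only a TCR signal (a-CD3 beads) plus compound for 48 hr. Detection used a two-antibody HTRF format read at 665nm.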
A549 tox: Nrf2 qHTS screen for inhibitors: counterscreen for cytotoxicity | A549 ARE-Fluc cells, CellTiter-Fluor viability, 18-24 h | Potency, µM (doses to about 46 µM), most hits filed as inhibitors | 390,000 compounds, 0.16% hits | AID 504648, 2011
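Cytotoxicity counterscreen: CellTiter-Fluor fluorescence was measured in A549 ARE_Fluc cells after 18-24 h of compound exposure in a concentration series. The subsequent BugLite luminescent read reports ARE-luciferase activity.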
Nrf2 activator: qHTS of Nrf2 Activators. AREc32 ARE-luciferase reporter (MCF7-derived line), luminescence, 24 h. Potency, µM (highest dose often 46.1 µM), usual class: activators. 410,000 compounds, 0.31% hits. AID 624171, 2012; further: nearly all actives have a fitted effect of over 65% in size
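AREc32 cells carrying an ARE-driven firefly luciferase reporter were seeded at 1000 cells/well in OPTI-MEM with 5% FBS, then exposed to compound for 24 hr at 37 deg C. Luminescence was read with Steady-Glo after 30 min at RT.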
Nrf2 block: Nrf2 qHTS screen for inhibitors; A549 ARE-Fluc reporter, luciferase luminescence, 18-24 h; Potency, µM (doses to about 46 µM), most hits filed as inhibitors; 360,000 compounds, 2.1% hits; AID 504444, 2011; further: nearly all actives have a fitted effect of over 60% in size
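A549 ARE_Fluc cells, 5000/well, 5% FBS OPTI-MEM; compounds in dose-response, 18-24 h at 37 °C/5% CO2; CellTiter-Fluor viability read (Ex 405/Em 525), then BugLite luciferase luminescence = Nrf2 activity.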
A-T KAP1 phos: qHTS Assay for Identifying a Potential Treatment of Ataxia-Telangiectasia; F2112 A-T fibroblasts, KAP-1 phosphorylation AlphaLISA; neocarzinostatin DNA damage 30 min before lysis; Potency, µM (series often up to 57.5 µM), usual class: activators; 320,000 compounds, 0.19% hits; further: nearly all actives have a fitted effect of over 45% in size
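ATM-like activity read as KAP-1 phosphorylation via AlphaLISA donor/acceptor antibody pairs after lysis and 6 hr at 25C. Cells were ATM-null patient fibroblasts (F2112, hTERT), dosed 60 min, then exposed to the DSB inducer NCS for 30 min.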
CCT chaperon mod: High-Throughput Screening for Modulators of Cytosolic Chaperonin Activity | purified chaperonin ATPase assay, HTRF ADP detection, 30 min | 360,000 compounds, 0.3% hits | activity change, % (test concentration not listed), hits read low; in the data active means activity change below about -30%
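ATPase activity: ADP formed was measured by HTRF Transcreener (665/615 nm ratio) after 30 min at 37 deg C with 10 uM ATP. Compounds screened at one 76 uM concentration against 40 or 20 nM TRiC in Tris pH 7.4/KCl/MgCl2/DTT buffer.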
Hits are given with their value; n = inactive; u = inconclusive; x = no result shown. Unless noted, the call rests on the fitted dose curve; in most records, active means well fitted curve in the direction sought with a large enough effect; inconclusive means small, poorly fitted or top-dose-only effect, or another doubt; inactive means no such curve, though single readings can be large; an effect the other way counts as inactive or inconclusive.

SMILES | TCR activator | A549 tox | Nrf2 activator | Nrf2 block | A-T KAP1 phos | CCT chaperon mod
Cc1ccc(-c2csc3ncnc(N4CCN(S(=O)(=O)c5ccc(C#N)cc5)CC4)c23)cc1 | x | x | n | x | x | n
Cn1c2c(c3cnc4cc(Cl)ccc4c31)CNCC2 | x | n | x | n | x | x
COCCNC(=S)N/N=C(\C)c1ccc(O)cc1 | n | n | n | n | n | n
COC(=O)c1ccccc1NC(=O)CSc1nc(C)c(Cl)c(C)c1C#N | x | n | n | x | x | x
COc1ccc(C)cc1NC(=O)c1sc2ncnc(N3CCN(c4ccccn4)CC3)c2c1C | n | n | n | n | n | -138.9
COC(=O)[C@H]1C[C@@H]1[C@H](N)c1ccccc1 | n | n | n | n | n | -49.4
Cc1ccc(S(=O)(=O)Nc2cccc3ncccc23)cc1 | n | n | n | n | n | n
O=C(c1ccc(Cn2c(=O)[nH]c3ccccc3c2=O)cc1)N1CCN(c2ccc(F)cc2)CC1 | x | n | n | 10µM | n | n
CC(NC(=O)Cc1ccc(-c2ccccc2)cc1)c1ccccc1 (stereo not given) | n | n | n | u | n | -43
COc1ccc(N2CCN(CC(=O)NCc3ccc(Cl)cc3)CC2)cc1 | x | n | n | n | n | n
CCc1nnc(NC(=O)CCC(=O)N2CCN(Cc3ccc(Cl)cc3)CC2)s1 | n | n | n | 23µM | n | n
O=C(Nc1ccc(S(=O)(=O)Nc2ncccn2)cc1)c1ccc(F)c(S(=O)(=O)N2CCOCC2)c1 | n | n | n | n | 28µM | n
Oc1cccc(/C=C/c2ccc3cccc(O)c3n2)c1 | n | n | 4.47µM | n | n | n
COC(=O)c1cc(=O)n(Cc2ccco2)c(=Nc2ccc(F)c(Cl)c2)s1 | n | u | n | 26µM | n | n
Cc1c(N2C(=O)/C(=C/c3ccc(N(C)C)cc3)N(C)C2=S)c(=O)n(-c2ccccc2)n1C | n | 23µM | n | n | x | n
CC(C(=O)Nc1cccnc1)c1ccc([N+](=O)[O-])cc1 (stereo not given) | n | n | n | n | n | n
Cc1ccccc1C(=O)NNC(=S)NC(=O)c1cccs1 | n | u | n | 15µM | n | n
COc1ccccc1N1CCN(S(=O)(=O)CCNC(=O)Cc2ccc(F)cc2)CC1 | n | n | n | n | n | n
O=C1c2ccccc2C(=O)N1CCCCN(C(=O)c1ccc([N+](=O)[O-])cc1)c1ccc(Cl)cc1 | n | n | n | u | n | n
COc1ccc2nc(-c3ccccc3)cc(C(=O)OCC(=O)N3CC(C)OC(C)C3)c2c1 (stereo not given) | n | n | n | u | n | n
COc1ccccc1NC(=O)N1CCN(c2ccnc3cc(Cl)ccc23)CC1 | n | n | n | 13µM | n | n
Cc1ccc(C)c(NC(=O)CSc2ncc3c(n2)-c2ccc(Cl)cc2N(C)S3(=O)=O)c1 | x | n | n | n | x | x
CC1Cc2cc(/C=C3/SC(=S)NC3=O)ccc2O1 (stereo not given) | n | 13µM | n | u | n | n
COCCN(CCOC)C(=O)COC(=O)c1ccc(Cl)c(S(=O)(=O)N(C)c2ccccc2)c1 | n | n | n | n | n | n
Cc1ccc(CNS(=O)(=O)c2ccc3c(c2)NC(=O)CS3)cc1 | n | n | n | n | u | -73.6
SMILES | TCR activator | A549 tox | Nrf2 activator | Nrf2 block | A-T KAP1 phos | CCT chaperon mod
COc1ccc(CCNC(=O)c2coc3ccccc3c2=O)cc1 | n | n | n | 13µM | n | n
CCC(C)NC(=O)c1ccc2nc(-c3ccco3)c(-c3ccco3)nc2c1 (stereo not given) | x | n | x | n | x | x
COCCCNC(=O)c1ccc([N+](=O)[O-])cc1 | n | n | n | n | n | n
Cc1ccccc1C(=O)Nc1cccc(NC(=S)NC(=O)c2cccs2)c1 | n | n | n | n | n | n
COc1ccc(Cn2c(=O)[nH]c3cc(C(=O)N4CCN(c5ccccc5F)CC4)ccc3c2=O)cc1 | n | n | n | n | n | n
CCCNC(=O)c1cnn2c(C(F)F)cc(-c3ccccc3)nc12 | x | u | n | 23.1µM | x | x
COCCCn1c(C)nc2c(c1=O)c1nc3ccccc3nc1n2CCc1ccccc1 | n | n | n | 8.2µM | n | n
O=C(NCC(c1cccnc1)N1CCN(c2ccccc2)CC1)OCc1ccccc1 (stereo not given) | n | n | n | n | n | n
Cc1cccc(C)c1NC(=O)CN(C)C(=O)c1cccc(S(=O)(=O)N2CCN(c3ccccc3)CC2)c1 | n | n | n | n | n | n
Cc1cccc(C)c1OCC(=O)Nc1ccccc1C(F)(F)F | n | n | n | n | n | -38
O=C(COc1ccccc1-c1nc(-c2ccccc2)no1)Nc1ccccc1[N+](=O)[O-] | x | n | n | 18µM | x | x
O=c1c2ccccc2nc(SCc2ccccc2)n1CC1CCCO1 (stereo not given) | n | n | n | n | 14.1µM | n
O=C(Nc1ncc(Cc2ccccc2Cl)s1)c1ccc(-c2cccc([N+](=O)[O-])c2)o1 | n | n | n | 16µM | n | n
Cc1ccc2oc(=O)c(/C=C(\O)c3ccccc3)nc2c1 | n | n | 14.1µM | n | n | n
O=C(Nc1ccccc1)c1cccc(NC(=O)c2ccco2)c1 | n | n | n | u | x | n
O=[S+]([O-])(c1ccc(-c2ccccc2)cc1)N1CCN([S+](=O)([O-])c2ccc3c(c2)OCCO3)CC1 | x | n | x | n | x | x
Cc1ccccc1-c1n[nH]c(=S)n1/N=C/C=C/c1ccco1 | n | n | 13µM | u | n | n
O=[N+]([O-])c1ccc(S(=O)(=O)Nc2ccncc2)cc1 | x | n | n | n | n | n
Cc1cc(C)c(NS(=O)(=O)c2cc(-c3onc(C)c3C)ccc2C)c(C)c1 | x | n | n | u | x | x
COc1ccc(N2CC(NC(=O)/C=C\c3ccc4c(c3)OCO4)CC2=O)cc1OC (stereo not given) | x | n | n | x | x | x
CCN1C/C(=C/c2cccc([N+](=O)[O-])c2)C(=O)/C(=C/c2cccc([N+](=O)[O-])c2)C1 | n | n | 12.6µM | n | n | n
CN(C)c1ccc(/C=C2/C[N+](C)(C)C/C(=C/c3ccc(N(C)C)cc3)C2=O)cc1 | n | 15µM | n | u | x | n
CCOC(=O)c1ccc(NC(=O)c2nc(S(=O)(=O)Cc3ccccc3)ncc2Cl)cc1 | n | u | 3.2µM | u | n | n
Cc1ccccc1CNC(=O)CCCn1c(=O)c2cccn2c2cccnc21 | x | n | n | n | x | x
O=C(NC1CC2CCC(C1)N2Cc1nnnn1Cc1ccco1)NC12CC3CC(CC(C3)C1)C2 (stereo not given) | n | n | n | 4.1µM | n | n
COc1ccccc1NC(=O)c1cc2cc3ccc(OC)c(Cl)c3nc2s1 | x | n | n | x | x | x
Cn1c(=O)c2[nH]c(COc3ccc(C(C)(C)C)cc3)nc2n(C)c1=O | n | n | n | 12µM | n | n
O=C1c2ccccc2C(=O)N1c1cccnc1 | n | n | n | n | x | -44
Fc1ccc(CCNc2ncnc3nc[nH]c23)cc1 | x | n | x | u | x | x
Cc1ccc(NC(=O)CNc2cccc(S(=O)(=O)N3CCCC3)c2)cc1F | n | n | n | u | n | n
